Here are results for five compounds from PubChem BioAssay.

Results filed as inconclusive are left out. Active and inactive are the calls of the source.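 How the source made its calls, unless noted: active means RAM network inhibition above 8.4% in each of two replicates, 3 SD over the compound average; inconclusive means above 8.4% inhibition in only one replicate; inactive means 8.4% inhibition or less in each replicate.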

Experiment [1] can be described thus: Her2 expression decrease, cell viability multiplex – SKBR3 breast tumor cells, AlphaScreen, ATP viability, primary screen (AID 461;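 active means Her2 level under about 52% in both replicate screens, with viability over 70% of control, limit read from the data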;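 on Her2 level: lower value means less Her2 protein in the cells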;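 on viability: percent of carrier control wells set as 100% viability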). Conditions: SKBR3 Her2 protein level, 18-24 h, measured here: SKBR3 viability, ATP luminescence, at 10 µM. (In general: Bead proximity is the source of the signal in Alpha formats.)
Experiment [2] addresses Receptor tyrosine-protein kinase erbB-2 (Homo sapiens) (UniProt P04626). Described as above. To be noted: 18-24 h, at 10 µM, stronger effect = lower value.
Experiment [3] in a line: reduced viability of SK-BR-3 breast cancer cells – cell-based, 24 h, human, pilot screen (AID 572;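 active means viability at or below 10% of carrier control in both of two separate runs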;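 further: compound exposure lasted between 18 and 24 h rather than exactly 24 h; 100% = carrier-treated control wells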). To be noted: SK-BR-3 viability, CellTiter-Glo luminescence, at 10 µM, stronger effect = lower value. In general terms: ATP-based viability assays read luminescence as a measure of living cells.
Experiment [4] in a line: HUVEC growth inhibition – cell-based, human, primary screen (AID 575;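 active means viability at or below 30% in both replicate assays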;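 further: 100% = median of untreated cell wells with 0.1% DMSO on each plate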). Conditions: HUVEC proliferation, CellTiter-Glo luminescence, 72 h; at 10 µM; stronger effect = lower value.
A short description of experiment [5]: H69AR cell proliferation blockers – human, duplicate replicates, primary screen (AID 580;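 active means viability at or under a set limit in both replicates, limit being median viability minus 3 SD, cut at about 48% in these data, passing the limit was not always enough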;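 further: 100% = mean luminescence of untreated wells and 0% = no signal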). To be noted: H69AR lung tumor cells viability, ATP luminescence, 72 h; at 10 µM; stronger effect = lower value.
Experiment [6] in a line: MRP1 drug-resistance reversers in H69AR cells – cell-based, doxorubicin co-treatment, pilot screen (AID 601;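 active means viability loss from added drug above about 55%, and viability with drug at most 40%, in both replicates, limit read from the data, passing the limit was not always enough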). To be noted: CellTiter-Glo, 72 h, at 10 µM; for differential viability (reversal): stronger effect = higher value.
Experiment [7] in a line: yeast transport mutant growth inhibition pilot in 384-well plates, post-Golgi transport modulator project (AID 636; in the data active means inhibition above about 31%). To be noted: absorbance 615 nm, about 18 h, stronger effect = higher value.
The nature of experiment [8]: growth suppression of yeast trafficking mutant, preliminary HTS, modulators of trafficking downstream of Golgi apparatus project, 1536-format plate, OD 615 nm (AID 637; in the data active means inhibition above about 30%). Conditions: yeast transport mutant growth, absorbance 615 nm, 18 h; stronger effect = higher value.
The nature of experiment [9]: S. cerevisiae growth inhibition in permissive medium (OD615), pilot counter-assay for S. cerevisiae lifespan shortening project, permissive growth control (AID 705;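 active means growth inhibition above 25% in both replicates, a cutoff set 3 SD above the mean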). Conditions: OD615, 24 h, at 10 µM, stronger effect = higher value.
Experiment [10] in a line: S. cerevisiae growth inhibition in restrictive medium, OD615, pilot screen, restrictive growth control, yeast lifespan reduction project (AID 706;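 active means growth inhibition above a set limit, 3 SD over mean compound inhibition, in both replicates, cut at about 43% in these data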;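 further: modified DeaD lifespan yeast strain shifted to restrictive glucose medium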). Conditions: OD615, 48 h, at 10 µM, stronger effect = higher value.
A short description of experiment [11]: doxorubicin toxicity protection in MRP-1 cells – H69AR cells, CellTiter-Glo, duplicate, MRP-1 activator project, pilot screen (AID 807;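 active means viability increase at or above a cutoff of the median across tested compounds plus 3 SD, cut at about 8.5% in these data, passing the limit was not always enough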;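 further: compound pretreatment 18-22 h then 72 h combined with doxorubicin; 0% = doxorubicin alone and 100% = vehicle without doxorubicin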). Conditions: H69AR viability with doxorubicin, CellTiter-Glo luminescence; at 10 µM; stronger effect = higher value.
Experiment [12] can be described thus: viability of HCT116 without oncogenic beta-catenin – human colon tumor cells, pilot screen (AID 823;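 active means cell viability at or below a set limit in both duplicate runs, the limit being the all-compound median minus 4 SD, cut at about 23% in these data, passing the limit was not always enough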;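 further: 0% = wells killed by 20 µM Hyamine and 100% = untreated DMSO cell wells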). Conditions: HCT116 beta-catenin knockout viability, CellTiter-Glo, 60 h; at 10 µM; stronger effect = lower value.
A short description of experiment [13]: viability of PTEN-null HCT116 cells – cell-based, HCT116 clonal line, CellTiter-Glo, pilot screen (AID 824;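 active means viability at or below 27.92% in each of two runs, the all-compound median minus 4 SD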;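 further: 0% = 20 µM Hyamine control and 100% = vehicle cell control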). Conditions: HCT116 PTEN-deleted viability, 60 h, at 10 µM, stronger effect = lower value.
A short description of experiment [14]: RAM pathway blockade in budding yeast – dse1pr::URA3 reporter, 5-FOA selection, pilot screen (AID 869;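 active means inhibition over a set limit, the all-compound mean plus 3 SD, in both replicate runs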;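 further: 0% = DMSO wells with no growth and 100% = 10 µM 1-NA-PP1 with full growth; RAM network block rescues cells from 5-FOA so hits raise OD615 growth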). To be noted: S. cerevisiae dse1pr::URA3 5-FOA growth, OD615, 2 d; at 10 µM; stronger effect = higher value; strain carries analog-sensitive mutant Cbk1 kinase.
Experiment [15] can be described thus: RAM signaling pathway blockade in yeast – S. cerevisiae, Pdr1DBD-CYC8 efflux-inhibited sensitized strain, primary screen (AID 1298).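 Further: 0% = DMSO untreated cells without growth and 100% = 10 µM 1-NA-PP1 full growth; higher means more yeast growth rescued from 5-FOA killing.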 Conditions: S. cerevisiae cbk1-as DSE1-URA3 strain, 5-FOA growth OD615, 2 d; at 50 µM; stronger effect = higher value.
The mark [16] stands for this setting: H69AR cells + 2 uM doxorubicin, measured here: viability with 2 uM doxorubicin, stronger effect = lower value.
The mark [17] stands for this setting: H69AR cells, compound alone cytotoxicity.

Receptor tyrosine-protein kinase erbB-2 (Homo sapiens), sequence (P04626 whole entry, looked up): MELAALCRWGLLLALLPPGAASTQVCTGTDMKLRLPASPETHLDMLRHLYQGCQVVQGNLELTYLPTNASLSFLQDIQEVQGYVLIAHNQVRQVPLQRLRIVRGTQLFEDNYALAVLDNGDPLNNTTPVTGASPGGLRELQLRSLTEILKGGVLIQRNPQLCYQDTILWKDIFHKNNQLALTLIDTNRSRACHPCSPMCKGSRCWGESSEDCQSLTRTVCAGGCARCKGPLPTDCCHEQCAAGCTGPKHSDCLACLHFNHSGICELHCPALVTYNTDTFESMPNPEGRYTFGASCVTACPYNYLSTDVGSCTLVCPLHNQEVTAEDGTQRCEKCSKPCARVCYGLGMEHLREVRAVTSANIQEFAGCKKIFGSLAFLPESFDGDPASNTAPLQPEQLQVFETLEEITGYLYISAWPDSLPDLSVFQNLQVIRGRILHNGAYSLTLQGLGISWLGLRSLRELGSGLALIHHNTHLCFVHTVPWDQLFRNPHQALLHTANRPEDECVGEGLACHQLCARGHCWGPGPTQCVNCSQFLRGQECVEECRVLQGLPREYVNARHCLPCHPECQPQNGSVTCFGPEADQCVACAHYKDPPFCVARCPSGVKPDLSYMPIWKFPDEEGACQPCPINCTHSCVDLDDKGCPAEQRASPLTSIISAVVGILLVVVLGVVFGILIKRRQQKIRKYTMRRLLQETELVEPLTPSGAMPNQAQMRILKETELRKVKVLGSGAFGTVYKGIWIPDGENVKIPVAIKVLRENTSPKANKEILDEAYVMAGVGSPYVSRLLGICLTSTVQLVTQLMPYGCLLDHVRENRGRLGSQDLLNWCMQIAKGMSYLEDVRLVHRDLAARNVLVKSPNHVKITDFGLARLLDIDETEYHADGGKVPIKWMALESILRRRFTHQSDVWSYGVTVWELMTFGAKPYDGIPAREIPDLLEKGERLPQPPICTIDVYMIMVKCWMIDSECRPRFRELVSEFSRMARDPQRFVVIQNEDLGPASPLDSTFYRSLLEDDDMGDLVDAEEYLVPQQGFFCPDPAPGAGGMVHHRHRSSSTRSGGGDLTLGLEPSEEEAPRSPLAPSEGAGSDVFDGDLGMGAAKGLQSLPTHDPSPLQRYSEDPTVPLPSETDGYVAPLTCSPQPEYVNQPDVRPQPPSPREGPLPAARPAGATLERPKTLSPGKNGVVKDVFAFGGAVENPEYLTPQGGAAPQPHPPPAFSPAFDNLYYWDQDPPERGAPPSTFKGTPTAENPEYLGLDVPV

For orientation: viability means a read-out of living cells in per cent, often relative to untreated cells. Broadly, the inhibition is the drop in the measured response relative to a control, in per cent. `Cc1c(-n2c(CN3C(=O)c4ccccc4C3=O)nc3ccccc3c2=O)c(=O)n(-c2ccccc2)n1C`: the viability in [1] is 93.5%; in experiment [3] it was 93.5% (inactive); in experiment [4] it was 105% (inactive); in experiment [5], 101% (inactive); in experiment [6] (setting [16]), 97%; in experiment [6] (setting [17]) it was 101%. Besides, the viability in experiment [12] was 102% (inactive); in [13], 99.6% (inactive). Besides, the Her2 level in experiment [2] is 110% (inactive). Moreover, in experiment [6] (H69AR cells + 2 uM doxorubicin), the differential viability (reversal) was 3.82% (inactive). Besides, the values for the inhibition in experiment [7], in experiment [8] and in experiment [14] were -1.76% (inactive), 4.6% (inactive) and 1.4% (inactive), respectively. The figures for the growth inhibition in experiment [9] and in experiment [10] were -2.33% (inactive) and 2.67% (inactive), respectively. Besides, the viability increase in [11] is -1.08% (inactive). Besides, the RAM network inhibition in [15] is 5.4% (inactive).
`CC1=C(C(=O)N2CCCCC2)C(c2cccs2)C2=C(CCCC2=O)N1` (stereo not given): the viability in [1] was 100%; in experiment [3], 100% (inactive); in experiment [4] it was 96.7% (inactive); in [5] it was 92.8% (inactive); in [6] (setting [16]), 91.7%; in experiment [6] (setting [17]), 92.8%. Further, the viability was 98.1% (inactive) in experiment [12] and 87% (inactive) in [13]. In addition, in [2], the Her2 level is 174% (inactive). Besides, in experiment [6] (H69AR cells + 2 uM doxorubicin), the differential viability (reversal) is 1.19% (inactive). Further, the results for the inhibition in experiment [7], in [8] and in experiment [14] were 0.13% (inactive), -5.67% (inactive) and 1.4% (inactive), respectively. Moreover, the growth inhibition in experiment [9] was -7.14% (inactive); in [10], -3.55% (inactive). The viability increase in experiment [11] was -0.74% (inactive). Besides, in experiment [15], the RAM network inhibition was -0.77% (inactive).
As to `COc1ccc(S(=O)(=O)N2CCN(c3ccc(C)cc3C)CC2)cc1OC`, the viability is 94.5% in [1]; 94.5% (inactive) in [3]; 73.8% (inactive) in experiment [4]; 97.2% (inactive) in [5]; 98.2% in experiment [6] (setting [16]); 97.2% in [6] (setting [17]). Also, the viability was 50.6% (inactive) in [12] and 72.2% (inactive) in [13]. Moreover, in [2], the Her2 level is 93.5% (inactive). Moreover, the differential viability (reversal) in experiment [6] (H69AR cells + 2 uM doxorubicin) was -0.96% (inactive). The figures for the inhibition in experiment [7], in experiment [8] and in experiment [14] were -5.87% (inactive), 2.5% (inactive) and 2.41% (inactive), respectively. The growth inhibition was 0.1% (inactive) in experiment [9] and 4.36% (inactive) in experiment [10]. In [11], the viability increase is -0.07% (inactive). In addition, in experiment [15], the RAM network inhibition was 1.74% (inactive).
Regarding `Cc1ccc(C)c2[nH]c(=O)c(CCNC(=O)c3ccc(S(=O)(=O)N(C)C)cc3)cc12`, the viability in experiment [1] was 121%; in [3], 121% (inactive); in experiment [4], 88.1% (inactive); in [5] it was 82.3% (inactive); in experiment [6] (setting [16]) it was 83.9%; in experiment [6] (setting [17]) it was 82.3%. The viability in experiment [12] was 93.2% (inactive); in experiment [13], 81.5% (inactive). Further, the Her2 level in experiment [2] is 114% (inactive). Further, the differential viability (reversal) in experiment [6] (H69AR cells + 2 uM doxorubicin) is -1.57% (inactive). Besides, the inhibition in [7] is -4.13% (inactive); in experiment [8] it was -4% (inactive); in experiment [14], 2.99% (inactive). For the same compound, the growth inhibition in experiment [9] is -2.9% (inactive); in [10], -22.2% (inactive). For the same compound, the viability increase in experiment [11] is -4.33% (inactive). Further, the RAM network inhibition in [15] is 3.23% (inactive).
As for `Cc1cc(NS(=O)(=O)c2ccc(NC(=O)COc3ccccc3C(C)C)cc2)no1`, the viability in [1] was 98%; in experiment [3], 98% (inactive); in [4], 80.9% (inactive); in experiment [5] it was 88.9% (inactive); in [6] (setting [16]), 87.6%; in [6] (setting [17]), 88.9%. For the same compound, the viability in experiment [12] was 93.6% (inactive); in [13] it was 83.4% (inactive). For the same compound, the Her2 level in experiment [2] was 90.5% (inactive). Further, the differential viability (reversal) in [6] (H69AR cells + 2 uM doxorubicin) was 1.26% (inactive). The figures for the inhibition in [7], in [8] and in experiment [14] were -5.2% (inactive), -3.33% (inactive) and 2.17% (inactive), respectively. For the same compound, the figures for the growth inhibition in experiment [9] and in experiment [10] were -12% (inactive) and -18.1% (inactive), respectively. In addition, the viability increase in [11] is -1.38% (inactive). Further, the RAM network inhibition in experiment [15] is 4.16% (inactive).
